Measurements taken from PubChem BioAssay (Tox21).
A number with no mark means an inactive call. Inconclusive results are not listed. Entries that show only a call come without a potency. The source made the active and inactive calls. Unless noted, calls follow the shape of the full dose curve.

Tests used:
[1] = qHTS assay to identify small molecule agonists of the sonic hedgehog signaling (Shh) pathway (AID 1259368);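 also: NIH/3T3-derived 3T3Gli1-Luc cells carrying a stable Gli1-driven firefly luciferase reporter; series mostly up to about 92 µM; nearly all actives have a fitted effect of over 15% in size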
How it was run: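 Mouse fibroblast (NIH/3T3) reporter cells with stably integrated Gli1-Luc were treated 24 hr with compound; firefly luciferase luminescence served as the read-out.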

[2] = qHTS assay to identify small molecule antagonists of the sonic hedgehog signaling (Shh) pathway (AID 1259369); also: nearly all actives have a fitted effect of over 45% in size; also: potency is read from the fitted curve at half-maximal effect
How it was run: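 Conditioned medium drives Shh signalling in 3T3Gli1-Luc cells; compounds in DMSO co-applied, 24hr at 37 C, then luciferase luminescence.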

[3] = qHTS assay to identify small molecule agonists of the androgen receptor (AR) signaling pathway in the presence of an antagonist - cell viability counter screen (AID 1259379; active = well fitted curve in the direction sought with a large enough effect in the repeat runs; an effect the other way counts as inactive or inconclusive; also: nearly all actives have a fitted effect of over 25% in size; also: potency is read from the fitted curve at half-maximal effect)
How it was run: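 A CellTiter-Fluor read-out measured viability of MDA-kb2 reporter cells (MMTV promoter with AR and GR response elements). Treatment: nilutamide 3.0uM final with compounds at 15 concentrations, 16 hr, 37C, 0% CO2.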

[4] = qHTS assay to identify small molecule antagonists of the estrogen receptor beta (ER-beta) signaling pathway - cell viability counter screen (AID 1259382; active = well fitted curve in the direction sought with a large enough effect in the repeat runs; an effect the other way counts as inactive or inconclusive; also: series mostly up to about 92 µM; nearly all actives have a fitted effect of over 55% in size)
How it was run: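 Agonist-stimulated (1nM E2) ER-beta-UAS-bla HEK293T cells are incubated with library compounds for 16 hr at 37C. Cell viability is then assessed in the reporter-assay wells by adding CellTiter-Glo and reading luminescence after 30 min.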

[5] = qHTS assay to identify small molecule agonists or antagonists of the thyroid stimulating hormone receptor (TSHR) signaling pathway - wild type cell line counter screen (AID 1259384)
How it was run: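 Wild-type Hek293 cells, 800/well, 18 h at 37C, then compound with Ro20-1724 for 30 min RT. cAMP by HTRF (cAMP-d2/anti-cAMP cryptate), 1 h RT, fluorescence read. 15 concentrations, triplicates.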

[6] = qHTS assay to identify small molecule agonists of the estrogen receptor beta (ER-beta) signaling pathway - cell viability counter screen (AID 1259380; active = well fitted curve in the direction sought with a large enough effect in the repeat runs; an effect the other way counts as inactive or inconclusive; also: nearly all actives have a fitted effect of over 30% in size; also: potency is read from the fitted curve at half-maximal effect)
How it was run: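 Cells used were ER-beta-UAS-bla HEK293T in medium with 2% charcoal-stripped FBS. They were treated for 16 hr at 37C. Viability came from CellTiter-Glo luminescence.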

[7] = biological target: Estrogen receptor (Homo sapiens) (UniProt P03372); test: qHTS assay to identify small molecule agonists of the estrogen receptor alpha (ER-alpha) signaling pathway in the presence of an antagonist (AID 1259383); also: top concentration of the series differs between compounds; nearly all actives have a fitted effect of over 15% in size
Sequence of Estrogen receptor (Homo sapiens) (P03372 whole entry, looked up): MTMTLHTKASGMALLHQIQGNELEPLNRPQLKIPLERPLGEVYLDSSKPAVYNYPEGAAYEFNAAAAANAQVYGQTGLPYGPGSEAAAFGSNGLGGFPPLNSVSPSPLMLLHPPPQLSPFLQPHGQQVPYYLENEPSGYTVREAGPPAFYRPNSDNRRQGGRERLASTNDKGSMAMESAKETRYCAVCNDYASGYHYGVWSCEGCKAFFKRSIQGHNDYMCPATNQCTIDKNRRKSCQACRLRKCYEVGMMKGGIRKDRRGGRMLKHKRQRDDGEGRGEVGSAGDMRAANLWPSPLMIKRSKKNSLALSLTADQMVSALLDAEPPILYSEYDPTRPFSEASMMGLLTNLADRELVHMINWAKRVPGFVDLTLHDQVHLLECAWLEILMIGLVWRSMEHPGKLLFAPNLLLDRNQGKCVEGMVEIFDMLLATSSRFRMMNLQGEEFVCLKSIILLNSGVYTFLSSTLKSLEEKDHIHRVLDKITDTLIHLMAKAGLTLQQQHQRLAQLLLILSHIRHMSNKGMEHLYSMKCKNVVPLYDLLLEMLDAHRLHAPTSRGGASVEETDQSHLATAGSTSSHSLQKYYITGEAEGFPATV
How it was run: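 Using VM7Luc4E2 cells seeded 24hr before treatment, antagonist ICI-182,780 (10.0nM final) was added, followed by compounds at 15 concentrations. Plates incubated 22hr; ONE-Glo luminescence quantified reporter activity.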

[8] = biological target: Androgen receptor (Homo sapiens) (UniProt P10275); test: qHTS assay to identify small molecule agonists of the androgen receptor (AR) signaling pathway in the presence of an antagonist (AID 1259381); also: nearly all actives have a fitted effect of over 15% in size
Sequence of Androgen receptor (Homo sapiens) (P10275 whole entry, looked up): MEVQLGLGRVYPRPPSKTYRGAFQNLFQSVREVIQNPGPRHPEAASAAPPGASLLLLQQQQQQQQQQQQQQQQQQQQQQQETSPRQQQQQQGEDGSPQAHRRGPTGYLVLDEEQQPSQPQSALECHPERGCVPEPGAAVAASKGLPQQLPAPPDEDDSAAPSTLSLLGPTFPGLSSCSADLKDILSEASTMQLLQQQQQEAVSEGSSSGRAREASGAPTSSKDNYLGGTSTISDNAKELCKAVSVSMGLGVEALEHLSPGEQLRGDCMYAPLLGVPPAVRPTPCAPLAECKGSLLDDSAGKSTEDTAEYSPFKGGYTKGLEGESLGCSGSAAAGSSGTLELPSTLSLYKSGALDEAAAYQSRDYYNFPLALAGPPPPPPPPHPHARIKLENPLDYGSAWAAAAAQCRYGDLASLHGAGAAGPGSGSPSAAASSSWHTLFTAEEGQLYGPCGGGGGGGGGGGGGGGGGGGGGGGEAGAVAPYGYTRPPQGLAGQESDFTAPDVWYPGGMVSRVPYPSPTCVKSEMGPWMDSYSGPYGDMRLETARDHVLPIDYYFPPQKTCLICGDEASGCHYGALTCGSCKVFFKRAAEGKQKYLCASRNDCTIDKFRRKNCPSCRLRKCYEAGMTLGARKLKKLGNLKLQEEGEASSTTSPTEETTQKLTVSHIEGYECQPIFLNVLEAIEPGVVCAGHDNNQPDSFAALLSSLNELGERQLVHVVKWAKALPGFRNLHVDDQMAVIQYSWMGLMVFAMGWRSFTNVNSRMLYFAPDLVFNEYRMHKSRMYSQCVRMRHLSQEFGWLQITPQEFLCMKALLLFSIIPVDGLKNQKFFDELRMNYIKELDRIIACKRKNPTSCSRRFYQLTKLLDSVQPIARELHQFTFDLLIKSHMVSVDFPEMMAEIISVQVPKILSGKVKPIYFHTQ
How it was run: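 Using human MDA-kb2 cells with an MMTV promoter–luciferase construct (AR and GR response elements), agonist activity is scored under 3.0uM nilutamide (final) co-treatment; 16hr incubation, 37C, luminescence readout via ONE-Glo.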

[9] = biological target: Estrogen receptor beta (Homo sapiens) (UniProt Q92731); test: qHTS assay to identify small molecule agonists of the estrogen receptor beta (ER-beta) signaling pathway (AID 1259377; active = well fitted activation curve with a large enough effect in the signal ratio in the repeat runs, not every such curve was filed as active; the % refers to the signal ratio)
Sequence of Estrogen receptor beta (Homo sapiens) (Q92731 whole entry, looked up): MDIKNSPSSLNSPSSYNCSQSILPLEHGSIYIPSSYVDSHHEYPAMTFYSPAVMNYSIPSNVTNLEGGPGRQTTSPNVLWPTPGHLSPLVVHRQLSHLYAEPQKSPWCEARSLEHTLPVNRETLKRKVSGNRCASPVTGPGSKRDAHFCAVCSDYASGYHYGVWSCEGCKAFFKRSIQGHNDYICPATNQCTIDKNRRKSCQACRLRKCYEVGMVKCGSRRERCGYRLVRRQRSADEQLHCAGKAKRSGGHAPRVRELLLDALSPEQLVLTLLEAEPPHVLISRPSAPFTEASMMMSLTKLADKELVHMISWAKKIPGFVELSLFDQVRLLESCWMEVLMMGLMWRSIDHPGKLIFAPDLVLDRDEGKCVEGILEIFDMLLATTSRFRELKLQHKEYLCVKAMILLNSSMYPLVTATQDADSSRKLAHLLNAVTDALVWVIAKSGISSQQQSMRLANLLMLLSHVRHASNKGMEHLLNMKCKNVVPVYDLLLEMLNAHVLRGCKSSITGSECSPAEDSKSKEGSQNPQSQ
How it was run: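 Reporter cells (HEK293T, ER-beta-UAS-bla) receive compounds or DMSO after a 6 hr pre-incubation. They then incubate 16 hr at 37C/5% CO2, and fluorescence from LiveBLAzer B/G substrate is measured after 2 hours at room temperature.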

[10] = biological target: Estrogen receptor beta (Homo sapiens) (UniProt Q92731); test: qHTS assay to identify small molecule antagonists of the estrogen receptor beta (ER-beta) signaling pathway (AID 1259378; active = well fitted inhibition curve with a large enough effect in the signal ratio in the repeat runs, not every such curve was filed as active; the % refers to the signal ratio)
How it was run: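 ER-beta-UAS-bla HEK293T cells in 2% charcoal-stripped FBS medium treated with compound plus 1nM final 17-beta-estradiol for 16 hr at 37C. Beta-lactamase reporter read by FRET substrate fluorescence after 2 hours at room temperature.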

SMILES	Potency [1]	Potency [2]	Potency [3]	Potency [4]	outcome [5]	Potency [6]	Potency [7]	Potency [8]	Potency [9]	Potency [10]
COC(=O)C(C)(C)C	inactive	inactive	inactive	inactive	inactive	–	–	–	–	–
CCCCCCCCCC(C)C=O (configuration not stated)	inactive	inactive	inactive	–	inactive	48.6 µM (active)	–	–	–	–
CCCCCCCCCCCCSC#N	inactive	inactive	inactive	inactive	inactive	–	inactive	–	–	–
CC(C)Oc1ccccc1O	inactive	inactive	inactive	inactive	inactive	–	inactive	–	–	–
C=CC(=O)NC(C)(C)C	inactive	inactive	inactive	inactive	–	–	inactive	–	–	–
O=C(O)c1cc(C(=O)O)cc([N+](=O)[O-])c1	inactive	inactive	inactive	inactive	inactive	inactive	–	–	–	–
Clc1cc(Cl)c2c(c1)N=C1CCCCCN1C2	inactive	inactive	inactive	inactive	inactive	–	inactive	–	–	–
Nc1cccc2c(=O)[nH][nH]c(=O)c12	inactive	inactive	inactive	–	inactive	24.5 µM (active)	inactive	–	–	–
CS(C)=O	inactive	68.6 µM (active)	inactive	inactive	inactive	inactive	–	–	–	–
CCc1ccc(C(=O)C(C)CN2CCCCC2)cc1 (configuration not stated)	inactive	inactive	inactive	inactive	–	–	–	–	–	–
Nc1ccc(C(=O)Oc2ccccc2)c(O)c1	inactive	inactive	inactive	inactive	inactive	inactive	inactive	–	–	–
CCc1c(C)[nH]c2c1C(=O)C(CN1CCOCC1)CC2 (configuration not stated)	inactive	inactive	inactive	inactive	–	–	–	–	–	–
CC(C)NC(=O)c1ccccc1N	inactive	inactive	inactive	inactive	inactive	inactive	inactive	–	–	–
[O-][n+]1ccc(Cl)cc1	inactive	inactive	inactive	inactive	–	–	–	–	–	–
CCc1cnc(C(=O)O)c(C(=O)O)c1	inactive	inactive	inactive	inactive	–	–	inactive	–	–	–
COC(=O)Cc1cccc2ccccc12	inactive	inactive	inactive	inactive	inactive	–	inactive	inactive	–	–
Cc1ccc(S(=O)(=O)NC(=O)NC2CCCC2)cc1	inactive	inactive	inactive	inactive	inactive	inactive	–	–	–	–
Cc1ccc(NC(=O)c2ccc(CN3CCN(C)CC3)cc2)cc1Nc1nccc(-c2cccnc2)n1	inactive	2.66 µM (active)	inactive	inactive	inactive	–	inactive	inactive	–	–
O=C(OCCCCCOC(=O)c1ccccc1)c1ccccc1	inactive	inactive	inactive	inactive	–	–	inactive	–	–	–

SMILES	Potency [1]	Potency [2]	Potency [3]	Potency [4]	outcome [5]	Potency [6]	Potency [7]	Potency [8]	Potency [9]	Potency [10]
O=[N+]([O-])c1cccc(I)c1	inactive	inactive	inactive	inactive	inactive	–	inactive	–	–	–
CCCCCCCCOCCCN	inactive	30.6 µM (active)	inactive	–	inactive	–	inactive	inactive	–	–
C1=COCCC1	inactive	inactive	inactive	inactive	–	–	inactive	–	–	–
O=C(O)COCC(=O)O	inactive	inactive	inactive	inactive	inactive	inactive	–	–	–	–
CC(C(=O)O)c1ccc(/C=C2\CCCCC2=O)cc1 (configuration not stated)	inactive	inactive	inactive	inactive	inactive	inactive	–	–	–	–
O=C(O)CNc1ccccc1	inactive	inactive	inactive	inactive	inactive	–	–	–	–	–
CC1(COc2ccc(CC3SC(=O)NC3=O)cc2)CCCCC1 (configuration not stated)	inactive	inactive	inactive	inactive	inactive	10.6 µM (active)	inactive	–	–	–
OCCOc1cccc(OCCO)c1	inactive	inactive	inactive	inactive	–	–	–	–	–	–
Cc1c(Nc2ncccc2C(=O)O)cccc1C(F)(F)F	inactive	inactive	inactive	–	inactive	8.41 µM (active)	–	–	–	–
O=C(OCCN1CCOCC1)c1cccnc1Nc1cccc(C(F)(F)F)c1	inactive	inactive	inactive	inactive	inactive	–	inactive	inactive	–	–
O=Cc1ccc([N+](=O)[O-])cc1	inactive	inactive	inactive	inactive	inactive	inactive	–	–	–	–
Cc1c(Cl)cccc1Nc1ccccc1C(=O)O	inactive	inactive	inactive	–	–	inactive	inactive	–	–	–
CCCCCCCCCCCCCCCCN	inactive	inactive	inactive	inactive	inactive	–	inactive	–	–	–
CC(=O)Oc1cccc2c1C(=O)c1c(OC(C)=O)cc(C(=O)O)cc1C2=O	inactive	inactive	26.6 µM (active)	inactive	inactive	–	–	inactive	–	–
Cc1cc(C)c(C)c(O)c1	inactive	inactive	inactive	inactive	inactive	–	inactive	–	–	–
COc1cc(CNC(=O)CCCC/C=C/C(C)C)ccc1O	inactive	inactive	inactive	inactive	inactive	–	inactive	–	–	–
Cc1nc2sccn2c(=O)c1CCN1CCC(=C(c2ccc(F)cc2)c2ccc(F)cc2)CC1	inactive	–	inactive	–	–	13.3 µM (active)	inactive	–	–	–
C[C@]12CCC(=O)C=C1[C@@H]1C[C@@H]1[C@H]1[C@@H]3[C@@H]4C[C@@H]4[C@@]4(CCC(=O)O4)[C@@]3(C)CC[C@@H]12	inactive	–	inactive	inactive	–	–	–	–	–	–
CCOc1cc(OCC)c(C(C)=O)cc1OCC	inactive	–	–	inactive	–	–	inactive	inactive	inactive	inactive
